Among all 310,000 compounds or so, about 1,000 (0.32%) were called active. Not all results are given here. Results with a measured potency or affinity are listed apart. A number with no mark means an inactive call. The rule behind the calls is not given here.
assay: PhoP regulon inhibitors, Salmonella typhi PhoP promoter GFP reporter, confirmatory (AID 1850); conditions: fluorescence, 4 h, at 50 µM, hits give high values;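 note: 0% = induced wells with vehicle and 100% = uninduced wells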

Row | SMILES | inhibition [%]
1 | FC(F)(F)c1cccc(Oc2cc(C(F)(F)F)nc(-c3ccccn3)n2)c1 | 1.08
2 | CCOc1ccc(N2C(=O)C3ON(c4ccccc4)C(c4cccs4)C3C2=O)cc1 (stereo not drawn) | 9.38
3 | CCCCC(=O)N1CCN(c2nc3ccc(F)cc3s2)CC1 | -7.63
4 | Nc1ccc(Br)c2c1C(=O)c1ccccc1C2=O | -1.04
5 | O=C1C(=O)c2ccc(-c3ccccc3)cc2-c2ccccc21 | 1.01
6 | Nc1ccc2c(c1)C(=O)C(=O)c1ccccc1-2 | 6.22
7 | Cc1cc(C)cc(NC2=C(N)C(=O)c3ccccc3C2=O)c1 | -9.49
8 | COc1ccc(/C=C/C(=O)c2ccc(O)cc2)cc1CN1CCOCC1 | -8.66
9 | CC(=O)Oc1ccc2c(=O)oc(-c3ccccc3C)nc2c1 | -4.89
10 | CN(C)CCOC1c2ccccc2C=Cc2ccccc21 | 10.7
11 | O=C1N=C2SCCN2/C1=C\c1ccc(Cl)cc1 | 3.83
12 | O=C(NCc1nc(-c2ccccc2)no1)c1cccs1 | -6.48
13 | COc1cccc(/C=N/NC(=O)CN2CC(c3ccccc3)CC2=O)c1OC (stereo not drawn) | -3.73
14 | COc1cccc(/C=N/NC(=O)CN2CC(c3ccccc3)CC2=O)c1O (stereo not drawn) | 3.81
15 | COc1cc(OC)c(C2=NOC(C(=O)N3CCc4ccccc4C3)C2)cc1Cl (stereo not drawn) | -5.06
16 | COC(=O)c1cccc(N(CC(=O)NC2CCCCC2)C(=O)CNC(=O)c2cccs2)c1 | 7.52
17 | COc1ccc(CNc2nc3ccccc3n2CCN2CCCCC2)cc1 | -9.45
18 | CCN(CC)c1ccc(CNc2nc3ccccc3n2CCN2CCOCC2)cc1 | 6.95
19 | COC(=O)N/N=C/c1ccccc1Cl | 9.79
20 | COC(=O)N/N=C/c1ccccc1 | 3.82
21 | O=C(CSc1ccc2c(c1)OCCO2)NC(=O)Cc1ccccc1 | -0.51

Row | SMILES | inhibition [%]
22 | Cc1cccc(/C=C/c2onc(C)c2S(=O)(=O)N2CCC(C(=O)N3CCCCCC3)CC2)c1 | -16.2
23 | CCOC(=O)c1cc2c(=O)n3ccccc3nc2n(C)c1=NC(=O)c1c(-c2c(F)cccc2Cl)noc1C | -5.85
24 | CC1CCCCN1CCCNC(=O)c1ccc(Br)cc1 (stereo not drawn) | 8.17
25 | CC(C)CNC(=O)COC(=O)c1ccc(Cl)c(S(=O)(=O)N2CCc3ccccc32)c1 | 1.54
26 | C[C@@H](NCCc1ccc(O)cc1)[C@@H](O)c1ccc(O)cc1 | -9.6
27 | C[C@H](NCCc1ccc(O)cc1)[C@H](O)c1ccc(O)cc1 | -4.37
28 | Cc1ccnc(NC(=O)C(C)N2C(=O)c3ccccc3S2(=O)=O)c1 (stereo not drawn) | 6.11
29 | CCOc1ccccc1NC(=O)NNC(=O)c1ccc2ccccc2c1 | 9
30 | O=C(Nc1nnc(-c2ccco2)o1)c1ccc(Cl)s1 | 2.73
31 | COc1cccc(-c2nnc(NC(C)=O)o2)c1 | -10.6
32 | COCCN(C(=O)COC(=O)C1(C)CC1(Cl)Cl)c1c(N)n(Cc2ccccc2)c(=O)[nH]c1=O (stereo not drawn) | -4.07
33 | O=C(NC1CCN(C(=S)Nc2ccc(F)cc2)CC1)C1CCCCC1 | 1.22
34 | Cc1ccc(CNC(=O)C2CCC(=O)N(Cc3cccc(C(F)(F)F)c3)C2)o1 (stereo not drawn) | -2.94
35 | Cc1ccc(NC(=O)CNCc2cccs2)cc1Br | 2.2
36 | CCN(CCC(=O)Nc1cc(OC)cc(OC)c1)Cc1ccccc1 | -6.75
37 | Cc1ccc(NC(=O)CN(C)C2CCCCC2)cc1Cl | 17.3
38 | Cc1ccc(NC(=O)CNCc2ccccc2)c(Br)c1 | 19.8
39 | O=C(CCN(CCO)Cc1ccccc1)Nc1ccc(Br)cc1 | 20.3
40 | CN(CC(=O)Nc1ccc(Cl)c(Cl)c1)C1CCCCC1 | 9.2
41 | N#Cc1cc(NC(=O)c2ccc(F)cc2)c(=O)n2c1[nH]c1ccccc12 | -0.7
42 | CCn1cc(CN2CCC(C(=O)Nc3cccc(-c4cccc(OC)c4)c3)CC2)cn1 | -5.91

Row | SMILES | inhibition [%]
43 | CN1CCN(C(=O)/C(=C\c2ccccc2)c2ccccc2)CC1 | 3.28
44 | Cc1cccc(-n2cc(-c3ccccc3)c3c(=O)[nH]cnc32)c1 | -10.3
45 | COc1ccc(CCNC(=O)CN(c2cccc([N+](=O)[O-])c2)S(C)(=O)=O)cc1 | -12
46 | Cc1ccccc1C(=O)N1CCN(S(=O)(=O)c2ccccc2)CC1 | -4.37
47 | O=C(CSc1nnc(SCc2ccccc2Cl)s1)N/N=C/c1ccc(C(=O)O)cc1 | -6.94
48 | COC(=O)c1cc(S(=O)(=O)N2CCN(c3ccccc3F)CC2)c[nH]1 | -1.3
49 | O=C1CSC(=S)N1c1cccc(Cl)c1 | -2.26
50 | O=C(O)c1cccc(N2C(=O)CSC2=S)c1 | 65.1
51 | Cc1cc(NC(=O)NN2CCOCC2)nn1-c1c(Cl)cccc1Cl | -1.26
52 | Nc1nc(SCC(=O)Nc2ccc([N+](=O)[O-])cc2)[nH]c(=O)c1NC(=O)c1ccc(Br)o1 | -2.49
53 | c1cncc(-c2nnc(SCc3cccc4ccccc34)o2)c1 | 8.54
54 | Cc1ccc2[nH]c3c(c2c1)CCc1cn[nH]c1-3 | -6.69
55 | c1ccc2c3c([nH]c2c1)-c1[nH]ncc1CC3 | -5.34
56 | Cc1ccc2c(c1)C1C3CCC(C3)C1S(=O)N2 (stereo not drawn) | -0.67
57 | COc1cc2ccccc2cc1C(=O)Nc1cccnc1 | -16.1
58 | Nc1nnc(Cc2ccc(Cl)cc2Cl)s1 | -0.54
59 | Clc1ccc(Cc2ccc(Cl)nn2)c(Cl)c1 | -3.15
60 | Cc1nc(N)c(Cc2ccccc2F)c(N)n1 | 8.16
61 | Nc1nc(-c2ccccn2)nc(N)c1Cc1ccc(Cl)cc1Cl | -4
62 | CCOC(=O)C1(Cc2cccc(OC)c2)CCN(Cc2cnc(SC)nc2)CC1 | -3.1
63 | CC(/C=C/c1ccc2c(c1)OCO2)=N/NC(=O)COc1ccc(C)cc1 | -7.1

Source: PubChem BioAssay AID1850 (Southern Research Specialized Biocontainment Screening …, 2009)
